Shown are actives, neighbours in structure and some others; about 7.9% of the full set was active somewhere.
Lassa entry inh = blocks Lassa virus binding to or entry into cells; Lassa virus pseudotype entry inhibition, cell reporter; Potency, µM (highest dose often 37.9 µM), usual class: inhibitors; 1.2% of 300,000 active; AID 540256; calls by dose curve; tested in HEK293 cells; further: nearly all actives have a fitted effect of over 50% in size
FMDV inh = blocks foot and mouth disease virus | FMDV antiviral cell-based qHTS | Potency, µM (series often up to 57.9 µM), hits mostly inhibitors | 1.2% of 410,000 active | AID 1159524; calls by dose curve; tested in HEK293T cells; further: read-out not given here; nearly all actives have a fitted effect of over 45% in size
HCV inh = inhibitors of hepatitis C virus infection; Huh7.5.1 HCVcc-Cre infection, luciferase reporter, 44 h; Potency, µM (highest dose often 41.8 µM), hits mostly inhibitors; 3.4% of 340,000 active; AID 651820; active means well fitted inhibition curve with a large enough effect; inconclusive means small, poorly fitted or top-dose-only effect, or another doubt; inactive means no such curve, though single readings can be large or run the other way
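After 44 h co-culture of compound, cells and HCVcc-Cre (~0.5 moi), substrate is added for 15 min at room temperature and luciferase measured over 15 sec. Cells were seeded at 1,000/well and pre-cultured 4 h.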
HCMV antiviral = inhibitors of human cytomegalovirus. 4.5% of 410,000 active. HFF cells, HCMV-luciferase reporter, 72 h; hits give low values. activity change, negative = inhibition, % at 57.5 µM. AID 1259415; in the data active means activity change below about -60%; inconclusive means no clear call, values can overlap the other calls; inactive means above about -39%
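Compounds were evaluated in HFFs infected with an HCMV luciferase reporter virus (MOI 1 PFU/cell). Luciferase in lysates collected 72 h post infection served as the replication measure.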
Marburg entry inh = blocks Marburg virus binding to or entry into cells; Marburg virus pseudotyped entry inhibition, cell reporter; Potency, µM (top dose mostly 37.8 µM), most hits filed as inhibitors; 1.8% of 300,000 active; calls by dose curve; tested in HEK293 cells
Each line names hits and unclear results; the compound was inactive in the other large screens.

CCOC(=O)N1CCC(NC(=O)CSCc2nc(-c3ccccc3Cl)oc2C)CC1	Lassa entry inh inconclusive
Cc1csc2nc(COC(=O)c3cccc(NC(=O)COc4ccc(Cl)cc4)c3)cc(=O)n12	Lassa entry inh inconclusive (no result: HCV inh, Marburg entry inh)
COc1cc2c(c(OC)c1OC)-c1ccc(NCc3ccccc3)c(=O)cc1C(NC(C)=O)CC2 (stereo not drawn)	HCMV antiviral -80 (no result: Lassa entry inh, HCV inh, Marburg entry inh)
CC(=O)Nc1nonc1-c1nc2ccccc2n1CC1CC1	HCV inh inconclusive, HCMV antiviral -67.1, Marburg entry inh inconclusive
O=c1cc(-c2ccccc2)[nH]n1-c1nc2ccccc2[nH]1	Lassa entry inh inconclusive, HCV inh inconclusive, HCMV antiviral -84, Marburg entry inh inconclusive
O=C(c1cccs1)N1N=C(c2ccccc2)CC1c1ccccc1O (stereo not drawn)	HCMV antiviral -60, Marburg entry inh inconclusive
CC(C)[C@H]1C(C#N)=C(N)Oc2n[nH]c(C(C)(C)C)c21	none (no result: Lassa entry inh, FMDV inh, HCV inh, HCMV antiviral)
Nc1ccc(Sc2cc(Cl)nc(N)n2)cc1	none (no result: Lassa entry inh, FMDV inh, HCMV antiviral)
Cc1cccc(C(=O)c2cn[nH]c2-c2ccc(C)cc2O)c1	none
COc1ccccc1CNC(=O)c1nn(C)c2c1CS(=O)(=O)c1ccccc1-2	HCMV antiviral active
O=C(Nc1ccc2c(c1)OCO2)C1Cc2c(-c3ccc4c(c3)OCO4)ccnc2O1 (stereo not drawn)	HCMV antiviral -61.6 (no result: Lassa entry inh, HCV inh, Marburg entry inh)
COCCN1C(=O)NC(c2ccc(Br)cc2)C(C(C)=O)=C1C (stereo not drawn)	none (no result: Lassa entry inh, FMDV inh, HCV inh, HCMV antiviral)
COc1ccc(N2CCN(C(CNC(=O)c3cccc(OC)c3)c3cccnc3)CC2)cc1 (stereo not drawn)	none (no result: HCV inh, Marburg entry inh)
Fc1ccc(-c2cc(C(F)(F)F)nc(-n3cc(Cl)cn3)n2)cc1	HCV inh inconclusive, HCMV antiviral inconclusive (no result: Lassa entry inh, Marburg entry inh)
COc1ccc(Cl)cc1NC(=O)c1cc(S(=O)(=O)N2CCc3ccccc32)cn1C	none (no result: HCV inh, Marburg entry inh)
Cc1cc(NS(=O)(=O)c2ccc(NC(=O)c3ccc([N+](=O)[O-])s3)cc2)nc(C)n1	HCV inh inconclusive, HCMV antiviral -97
COc1ccc(-n2c(COc3cccc4ccccc34)nnc2SCC#N)cc1	Lassa entry inh inconclusive, HCV inh inconclusive, Marburg entry inh inconclusive
COC(=O)N[C@H](CC(C)=O)c1ccc2c(c1)OCO2	none (no result: Lassa entry inh, FMDV inh, HCV inh, HCMV antiviral)
O=C(NCc1cccs1)C(=O)NCC(c1ccco1)N1CCN(c2ccccc2F)CC1 (stereo not drawn)	HCV inh 11.2µM (no result: Lassa entry inh, Marburg entry inh)
CC1(C)C[C@@H]2C[C@@](C)(CN2C(=O)c2cc(COc3cccc(C(F)(F)F)c3)on2)C1	HCV inh 10µM, HCMV antiviral inconclusive, Marburg entry inh inconclusive
COCCn1c(=N)c(C(=O)NCc2ccco2)cc2c(=O)n3ccccc3nc21	Marburg entry inh inconclusive
CCc1cc2c(=O)n(Cc3ccco3)c(SCC(=O)N3CCCc4ccccc43)nc2s1	Lassa entry inh inconclusive, HCV inh 10µM, Marburg entry inh inconclusive
O=C(NCCN1CCOCC1)c1cc2ccccc2oc1=O	HCV inh 3.16µM, Marburg entry inh inconclusive
CCc1c(C#N)c(SCCC(=O)Nc2ccc(C)cc2)nc2c1C(=O)CC(C)(C)C2	HCV inh 8.9µM
N#Cc1cc(Oc2ccc3ccccc3c2)c(-n2nnc3ccccc32)cc1C#N	HCMV antiviral -65.2, Marburg entry inh inconclusive
CC(=O)C1=C(S(=O)(=O)c2ccc(C)cc2)CS(=O)(=O)C1	FMDV inh inconclusive, HCMV antiviral -100
Cc1ccc(-n2nc3c(=O)n(CC(=O)c4ccc(F)cc4)nc(C)c3c2C)cc1	FMDV inh 25.1µM, HCV inh inconclusive
CCCC(Oc1ccc(Br)cc1)c1nc2c3cc(OC)c(OC)cc3nc(=S)n2[nH]1 (stereo not drawn)	HCV inh inconclusive, HCMV antiviral -86.3, Marburg entry inh inconclusive
COc1ccc(-c2noc(CCCC(=O)Nc3ccc(C(N)=O)cc3)n2)cc1	Lassa entry inh inconclusive, FMDV inh inconclusive, HCMV antiviral -89.7, Marburg entry inh inconclusive
COc1ccc(-c2ccc(SCc3cccnc3)nn2)cc1OC	HCV inh inconclusive, HCMV antiviral -63 (no result: Lassa entry inh, Marburg entry inh)
CCc1ccccc1NC(=O)Cn1nnc(-c2nc(-c3ccc(C)cc3)no2)c1N	none (no result: HCV inh, Marburg entry inh)
CCOC(=O)Nc1ccc2c(c1)N(C(=O)N1CCN(C)CC1)c1ccccc1S2	Marburg entry inh inconclusive
Cc1cccc(-n2c(SCC(=O)N3CC(=O)Nc4ccccc43)nc3ccccc3c2=O)c1C	FMDV inh inconclusive, HCV inh inconclusive, HCMV antiviral -64.5 (no result: Lassa entry inh)
CCCC1CCC(C(=O)n2nc(N)c3cc4ccc(OC)cc4nc32)CC1 (stereo not drawn)	none
O=C(c1cnn(-c2nccc(-c3ccco3)n2)c1C1CC1)N1CCCCC1c1cccnc1 (stereo not drawn)	none (no result: Lassa entry inh, HCV inh, HCMV antiviral, Marburg entry inh)
Cn1cc(S(=O)(=O)N2CCCCCC2)cc1C(=O)Nc1ccccc1F	none (no result: HCV inh, Marburg entry inh)
O=C1C=CC(=O)N1CCCCCCCCCCN1C(=O)C=CC1=O	Lassa entry inh inconclusive, FMDV inh 20µM, HCV inh inconclusive, Marburg entry inh inconclusive
O=C(N/N=C/c1ccc([N+](=O)[O-])o1)c1ccc(O)cc1	Lassa entry inh inconclusive, HCV inh 25µM, HCMV antiviral -93, Marburg entry inh inconclusive
Cc1cccc(N(C(=O)CCC(=O)Nc2nccs2)C(C(=O)NC(C)(C)C)c2ccc(O)cc2)c1 (stereo not drawn)	Lassa entry inh inconclusive, Marburg entry inh 2.82µM
COc1ccc(S(=O)(=O)c2cnc3ccc(OC)cc3c2N2CCC3(CC2)OCCO3)cc1	Lassa entry inh inconclusive, FMDV inh inconclusive, HCV inh inconclusive, HCMV antiviral -74, Marburg entry inh inconclusive
Cc1cccc(CS(=O)(=O)Cc2ccc(C(=O)NCc3ccc(Cl)cc3)o2)c1	FMDV inh inconclusive (no result: HCV inh, Marburg entry inh)
C=C(C)Cn1c(=O)c2c(nc3n2CCN3c2cccc(Cl)c2C)n(C)c1=O	FMDV inh 22µM, HCV inh inconclusive
COc1cc(C(=O)OCC(=O)Nc2cccc(S(=O)(=O)N3CCOCC3)c2)ccc1OCC(C)C	none
COc1ccc(Br)cc1/C=N/Nc1ccccn1	HCV inh 11.2µM (no result: Lassa entry inh, Marburg entry inh)
CCCNC(=O)c1oc2ccc3c(c2c1C)C(=O)CC(C)(C)O3	HCV inh 10µM, Marburg entry inh inconclusive
COCCCNC(=O)C1CCN(c2nc3ccc(C)cc3[nH]2)CC1	none (no result: HCV inh, Marburg entry inh)
CC(CCC(=O)OC[C@H]1O[C@H](C#Cc2ccccc2)C=C[C@H]1Oc1ccc(C)cc1)=NO[C@@H](C)c1cn([C@H](CO)Cc2ccccc2)nn1	Lassa entry inh inconclusive (no result: FMDV inh, HCV inh, HCMV antiviral)
Cc1ccc(CN2CCc3nnc(C(NC(=O)c4ccoc4)C(C)C)n3CC2)cc1C (stereo not drawn)	none (no result: Lassa entry inh, HCV inh, HCMV antiviral, Marburg entry inh)
CC1=C(C(=O)OCC2CCCCC2)C(c2ccc(Cl)cc2Cl)CC(=O)N1 (stereo not drawn)	FMDV inh inconclusive (no result: HCV inh)
COc1ccc(C(CC(=O)NCc2ccc(Cl)cc2)N2Cc3ccccc3C2=O)cc1OC (stereo not drawn)	none (no result: HCV inh, Marburg entry inh)
Cn1nc(C(=O)NCCc2ccc(Cl)cc2)c2c1-c1ccccc1S(=O)(=O)C2	HCV inh inconclusive, HCMV antiviral inconclusive (no result: Lassa entry inh, Marburg entry inh)
Cc1oc(-c2ccccc2Cl)nc1CSCC(=O)NC1CCCC1	HCMV antiviral -74.9
Cc1cc(Nc2cccc(C(F)(F)F)c2)ncn1	none (no result: HCV inh)
CCNC(=O)NC(=O)c1csc([N+](=O)[O-])c1	HCV inh inconclusive

High-throughput results as filed in PubChem BioAssay.
